Screening results as filed in PubChem BioAssay.
This is a sample that favours compounds with a hit; in the whole collection about 3.6% have one here.
MazF activator – activators of E. coli MazEF toxin-antitoxin RNase. FAM/BHQ RNA-DNA oligo cleavage fluorescence, 5 h. 0.32% of 350,000 active. activation, % at 20 µM; in the data active = activation above about 50%
Autofluor counter – counter-screen for toxin protease inhibitors: compound fluorescence | 3.1% of 360,000 active | AID 624483 | compound autofluorescence counterscreen, microsphere flow cytometry; stronger effect = higher value | fluorescence intensity (test concentration not listed); in the data active = fluorescence intensity above about 16000
BoNT-F LC inh – blocks Botulinum neurotoxin F light chain protease. Multiplex microsphere protease cleavage assay, flow cytometry. inhibition, % at 10 µM. 0.22% of 360,000 active. AID 588497; in the data active = inhibition above about 35%, passing the limit was not always enough
Anthrax LF prot – blocks Bacillus anthracis lethal factor protease; multiplex microsphere protease cleavage assay, LF; inhibition, % at 10 µM; 0.12% of 360,000 active; in the data active = inhibition above about 30%
Target sequence (P15917 whole entry, looked up): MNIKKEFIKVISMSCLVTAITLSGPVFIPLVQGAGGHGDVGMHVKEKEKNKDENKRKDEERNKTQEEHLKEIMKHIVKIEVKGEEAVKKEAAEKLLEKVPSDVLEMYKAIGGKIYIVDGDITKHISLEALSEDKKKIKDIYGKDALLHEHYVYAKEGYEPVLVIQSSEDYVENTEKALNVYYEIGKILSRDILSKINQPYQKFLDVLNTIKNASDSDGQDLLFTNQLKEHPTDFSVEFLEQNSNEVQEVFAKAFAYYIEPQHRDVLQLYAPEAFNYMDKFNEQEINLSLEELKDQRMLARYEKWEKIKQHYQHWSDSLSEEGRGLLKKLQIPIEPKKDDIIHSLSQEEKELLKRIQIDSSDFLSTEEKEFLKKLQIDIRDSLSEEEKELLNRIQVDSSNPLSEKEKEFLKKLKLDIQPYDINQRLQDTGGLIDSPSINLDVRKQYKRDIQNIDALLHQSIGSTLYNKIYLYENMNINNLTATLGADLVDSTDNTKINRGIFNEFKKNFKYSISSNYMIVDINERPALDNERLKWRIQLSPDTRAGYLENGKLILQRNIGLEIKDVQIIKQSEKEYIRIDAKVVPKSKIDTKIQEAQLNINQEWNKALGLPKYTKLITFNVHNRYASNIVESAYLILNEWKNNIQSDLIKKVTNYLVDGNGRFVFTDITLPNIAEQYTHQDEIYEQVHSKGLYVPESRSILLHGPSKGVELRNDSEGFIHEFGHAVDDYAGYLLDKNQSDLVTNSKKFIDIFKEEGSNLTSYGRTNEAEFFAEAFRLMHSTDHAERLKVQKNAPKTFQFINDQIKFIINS
BoNT-A LC inh2 – BoNT A light chain protease inhibition | multiplex microsphere protease substrate cleavage, flow cytometry | inhibition, % at 10 µM | 0.17% of 360,000 active | AID 588499; in the data active = inhibition above about 30%
BoNT-A LC CP2 – inhibitors of botulinum neurotoxin A light chain protease. shares compounds with BoNT-A LC inh2. multiplex microsphere protease cleavage assay, flow cytometry. inhibition, % at 10 µM. 10% of 150 active; in the data active = inhibition above about 24%
LF protease CP2 – inhibitors of Bacillus anthracis lethal factor protease; shares compounds with BoNT-A LC inh2; multiplex microsphere protease cleavage assay; inhibition, % at 10 µM; 7% of 150 active; AID 602327
BoNTF LC inh 2 – blocks botulinum neurotoxin F light chain protease | inhibition, % at 10 µM | 7% of 150 active | shares compounds with BoNT-A LC inh2 | multiplex microsphere protease cleavage assay, flow cytometry | AID 602336
Of the large screens only hits and unclear results are named; the others gave an inactive call (follow-up assays come after a bar, where shown). Cut-off read from the data, not from the text of the source, unless noted: active = inhibition above about 25%; inactive = the rest.

COc1ccc(C(=O)NCc2ccc3c(c2)cc(C)n3C)cc1	BoNT-A LC inh2 95 | BoNT-A LC CP2 inactive | LF protease CP2 inactive | BoNTF LC inh 2 inactive
COc1cc(C(=O)NCCC(=O)N2CCCCC2)cc(OC)c1OC	none
Cc1ccccc1C(=O)NCCSc1ccccc1	none
CC1OC(C2CCCCC2)Cc2[nH]c(=S)[nH]c(=O)c21 (centres undefined)	none (no result: MazF activator)
CCOc1ccc(CC(=O)NCc2ccc3c(c2)cc(C)n3C)cc1	BoNT-A LC inh2 81 | BoNT-A LC CP2 inactive | LF protease CP2 inactive | BoNTF LC inh 2 inactive
COc1ccc(-c2nc3cc(C)c(Br)c(C)n3c2Cc2ccsc2)cc1OC	none (no result: MazF activator) | BoNT-A LC CP2 inactive | LF protease CP2 inactive | BoNTF LC inh 2 inactive
COc1cccc(C(=O)OCC(=O)c2c[nH]c3ccccc23)c1O	none | BoNT-A LC CP2 inactive | LF protease CP2 inactive | BoNTF LC inh 2 37
N/C(=N\OC(=O)C(c1ccccc1)c1ccccc1)c1cccnc1	none
COC(=O)[C@H]1C[C@@]2(O)CN(S(=O)(=O)c3ccc(C)cc3)C[C@@]2(OC(=O)NC2CCCC2)C[C@H]1C(=O)OC	none
CC(=C/c1ccccc1)/C=N/n1c(-c2ccncc2)n[nH]c1=S	none
Cc1cccc(C)c1OCCCCN1CCCCC1	none
Cc1cc2nc(-c3cccc(Br)c3)c(Cc3ccsc3)n2c(C)c1Br	none (no result: MazF activator) | BoNT-A LC CP2 inactive | LF protease CP2 inactive | BoNTF LC inh 2 inactive
O=C(Cc1ccc(Br)cc1)N1CCN(C(=O)c2ccco2)CC1	none
CC1(C)CC(=O)c2ccc(OCc3ccc([N+](=O)[O-])cc3)cc2O1	Autofluor counter inconclusive
Cc1onc(-c2ccccc2Cl)c1C(=O)NCc1ccc2c(c1)cc(C)n2C	BoNT-A LC inh2 83 | BoNT-A LC CP2 49 | LF protease CP2 inactive | BoNTF LC inh 2 inactive
O=C(CCC1CCCC1)N1CCN(S(=O)(=O)c2ccc(Br)cc2)CC1	BoNT-F LC inh 83, Anthrax LF prot 89, BoNT-A LC inh2 80 | BoNT-A LC CP2 inactive | LF protease CP2 inactive | BoNTF LC inh 2 inactive
Cc1cc2nc(-c3cccc(Cl)c3)c(Cc3ccsc3)n2c(C)c1Br	none (no result: MazF activator) | BoNT-A LC CP2 inactive | LF protease CP2 inactive | BoNTF LC inh 2 inactive
Cc1ccc(S(=O)(=O)N2CC(O)C[C@H]2C(=O)OCC(=O)N2CCN(c3ccc(F)cc3)CC2)cc1C (some centres undefined)	BoNT-F LC inh 97, Anthrax LF prot 97, BoNT-A LC inh2 99 | BoNT-A LC CP2 inactive | LF protease CP2 inactive | BoNTF LC inh 2 inactive
CCC(c1nnnn1C(C)(C)CC)N(CCCN1CCOCC1)Cc1cc2cccc(C)c2[nH]c1=O (centres undefined)	none
Cc1cccc2c1NC1(CCCC1)CC2C (centres undefined)	BoNT-F LC inh active | BoNT-A LC CP2 inactive | LF protease CP2 inactive | BoNTF LC inh 2 active
CCCC(=O)Nc1nc(-c2ccccc2)ns1	none
OCC1OC2C(NC(=S)N2c2ccccc2)C(O)C1O (centres undefined)	none
COC(=O)c1ccccc1-c1c2ccc(=N)cc-2oc2cc(N)ccc12	Autofluor counter 34738, BoNT-F LC inh 62, Anthrax LF prot 61 (no result: MazF activator) | BoNT-A LC CP2 inactive | LF protease CP2 inactive | BoNTF LC inh 2 inactive
